These results are taken from PubChem BioAssay (EPA / NIEHS).

Each structure is given as a SMILES string. Inconclusive results are not listed. Activity calls are given as the source filed them. The calls were made as follows: active = hit-call score of the fitted dose curve at least 0.9, where 1 is the maximum; inconclusive = response in the unintended direction; inactive = score below 0.9.

Chain of sheep Cyclooxygenase-1 (Cox1), PTGS1 (gene 443551) (P05979 whole entry, looked up): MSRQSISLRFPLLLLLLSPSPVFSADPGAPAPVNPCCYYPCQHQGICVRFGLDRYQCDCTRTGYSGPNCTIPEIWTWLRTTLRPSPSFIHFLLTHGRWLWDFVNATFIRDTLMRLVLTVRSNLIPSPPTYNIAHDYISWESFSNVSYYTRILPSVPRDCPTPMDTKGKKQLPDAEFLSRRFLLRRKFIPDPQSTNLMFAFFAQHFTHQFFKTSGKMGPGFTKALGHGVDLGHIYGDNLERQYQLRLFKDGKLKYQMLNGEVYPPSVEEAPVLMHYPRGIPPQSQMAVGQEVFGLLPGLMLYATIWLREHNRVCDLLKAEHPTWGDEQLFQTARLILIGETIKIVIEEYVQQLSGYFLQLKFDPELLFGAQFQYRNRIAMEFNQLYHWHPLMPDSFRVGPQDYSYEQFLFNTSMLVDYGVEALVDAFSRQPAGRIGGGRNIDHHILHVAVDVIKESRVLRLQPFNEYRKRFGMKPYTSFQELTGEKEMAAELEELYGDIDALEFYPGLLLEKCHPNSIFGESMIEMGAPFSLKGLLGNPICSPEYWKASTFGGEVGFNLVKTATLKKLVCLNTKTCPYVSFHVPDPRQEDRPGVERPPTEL
Chain of Adenosine receptor A1 (Bos taurus) (P28190 whole entry, looked up): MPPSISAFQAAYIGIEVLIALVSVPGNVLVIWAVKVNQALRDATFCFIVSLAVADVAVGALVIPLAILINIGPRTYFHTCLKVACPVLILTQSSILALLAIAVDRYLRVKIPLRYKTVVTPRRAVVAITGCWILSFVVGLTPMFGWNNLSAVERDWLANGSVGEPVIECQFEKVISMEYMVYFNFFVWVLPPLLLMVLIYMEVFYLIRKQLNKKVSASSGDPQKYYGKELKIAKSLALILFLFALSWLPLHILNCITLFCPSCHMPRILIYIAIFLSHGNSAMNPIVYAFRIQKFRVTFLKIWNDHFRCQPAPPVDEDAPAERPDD

For one assay, the target named is sheep Cyclooxygenase-1 (Cox1), PTGS1 (gene 443551) (UniProt P05979). In words: NVS_ENZ_oCOX1: NovaScreen (NVS) Enzymatic Assay for sheep Cyclooxygenase-1 (Cox1) (AID 2283239).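 Also: actives reduce cyclooxygenase activity so potencies are for inhibitors.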 The essentials:
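Native ovine seminal vesicle protein serves as enzyme source in this biochemical assay. Colorimetric signal is recorded 0.66 h after chemical addition, and decreases versus the DMSO control define activity.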
With `O=C1c2ccccc2C(=O)N1CCc1noc(-c2ccc(CN3CCCCCC3)s2)n1`, the compound was classed as inactive.

Regarding `O=c1c(-c2ccc(O)cc2)coc2cc(O)cc(O)c12`, the outcome was inactive.

The AC50 is the midpoint of the concentration-response curve, whichever way the signal moves. Take `Oc1ccc2ccccc2c1`: the AC50 is 5.35 µM (active).

In a further assay the test system is bovine Angiotensin II Receptor Type 2 (AT2), gene 407157. In words: NVS_GPCR_bAT2: NovaScreen (NVS) G Protein-Coupled Receptor Assay for bovine Angiotensin II Receptor Type 2 (AT2) (AID 2283240). The method, boiled down: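 Radioligand displacement on bovine cerebellar membranes, 1 hour incubation, filter-based scintillation counting; loss of signal vs DMSO. Duplicate single-point screen at 25 uM, then concentration-response to 50 uM maximum.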
For `O=C1c2ccccc2C(=O)N1CCc1noc(-c2ccc(CN3CCCCCC3)s2)n1`, the compound was called inactive.

For `COc1ccc2cc(S(=O)(=O)N[C@H](CC(=O)N[C@H](Cc3ccc(CN4[C@H](C)CCC[C@@H]4C)cc3)C(=O)N(C)C(C)C)c3ccc4c(c3)OCO4)ccc2c1`, the AC50 was 37.5 µM (active).

Consider `O=C(O)Cn1c(=O)n(Cc2ccc(Br)cc2F)c(=O)c2ccc(Cl)cc21`, for which the outcome was inactive.

For the compound `COc1cc(C(=O)NC2CCN(C)CC2)ccc1Nc1ncc2c(n1)N(C1CCCC1)CC(F)(F)C(=O)N2C`, the AC50 is 14 µM (active).

With `Cc1occc1C(=O)Nc1ccc(C(=O)N2CCC(F)(F)/C(=C\C(=O)N3CCC(N4CCCCC4)CC3)c3ccccc32)cc1`, the AC50 is 3.76 µM (active).

In a further assay the target is bovine Dopamine Receptor (DR), Non-selective Binding, DRD1 (gene 281125) (UniProt Q95136). Nature of the assay: NVS_GPCR_bDR_NonSelective: NovaScreen (NVS) G Protein-Coupled Receptor Assay for bovine Dopamine Receptor (DR), Non-selective Binding (AID 2283241). The method, boiled down: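 Bovine striatal membranes; radioligand displacement read by filtration and scintillation counting 1 h after dosing, loss of signal vs DMSO. Screened in duplicate at 25 uM, then concentration-response for hits.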
Chain of bovine Dopamine Receptor (DR), Non-selective Binding, DRD1 (gene 281125) (Q95136 whole entry, looked up): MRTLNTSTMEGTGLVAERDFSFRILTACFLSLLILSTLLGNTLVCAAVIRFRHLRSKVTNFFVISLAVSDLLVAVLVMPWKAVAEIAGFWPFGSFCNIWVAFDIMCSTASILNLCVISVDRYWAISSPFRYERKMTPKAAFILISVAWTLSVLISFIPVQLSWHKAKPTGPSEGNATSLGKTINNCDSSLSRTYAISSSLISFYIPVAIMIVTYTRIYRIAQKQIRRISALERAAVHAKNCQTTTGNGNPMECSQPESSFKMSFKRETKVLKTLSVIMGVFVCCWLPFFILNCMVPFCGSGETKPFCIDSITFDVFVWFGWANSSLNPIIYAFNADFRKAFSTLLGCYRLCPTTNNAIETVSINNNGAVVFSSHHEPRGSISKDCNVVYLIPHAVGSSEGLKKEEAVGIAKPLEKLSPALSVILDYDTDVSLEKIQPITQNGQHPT
Turning to `CCN(CC)C(=O)c1cc(S(=O)(=O)Cc2ccccc2)c(N2CCC(c3ccccc3)CC2)cc1N(CC)CCN(C)C`, the AC50 was 6.88 µM (active).

Consider `O=C1c2ccccc2C(=O)N1CCc1noc(-c2ccc(CN3CCCCCC3)s2)n1`, for which the AC50 was 14.6 µM (active).

As to `COc1cc(C(=O)NC2CCN(C)CC2)ccc1Nc1ncc2c(n1)N(C1CCCC1)CC(F)(F)C(=O)N2C`, the AC50 is 11.2 µM (active).

Another assay concerns the target Adenosine receptor A1 (Bos taurus) (UniProt P28190). Nature of the assay: NVS_GPCR_bAdoR_NonSelective: NovaScreen (NVS) G Protein-Coupled Receptor Assay for bovine Adenosine Receptor (AdoR), Non-selective Binding (AID 2283244). The essentials: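 Bovine striatal membranes, radioligand displacement binding, 1 h after dosing, filter-based scintillation counting. Screened in duplicate at 25 uM, then concentration-response up to 50 uM; loss of specific binding relative to DMSO.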
As for `CCCCCCCCCC(=O)O`, the compound was called inactive.

`CCN(CC)C(=O)c1cc(S(=O)(=O)Cc2ccccc2)c(N2CCC(c3ccccc3)CC2)cc1N(CC)CCN(C)C`: the compound was called inactive.

Take `O=c1c(-c2ccc(O)cc2)coc2cc(O)cc(O)c12`: the concentration at half-maximal activity (AC50) was 18.9 µM (active).
